Experimental data: PubChem BioAssay (EPA / NIEHS)
“And” between values parts separate entries of the source, which are not always exact repeats. Identical values can stand only once. Records with an inconclusive call do not appear. The source made the active and inactive calls. The calls were made as follows, unless noted: active = hit-call score of the fitted dose curve at least 0.9, where 1 is the maximum; inactive = score below 0.9.

Key:
[1] = read-out: NAD(P)H dehydrogenase [quinone] 1 (NQO1), NQO1 (gene 1728); assay: LTEA_HepaRG_NQO1: Life Technologies and Expression Analysis (LTEA) Assay for NAD(P)H dehydrogenase [quinone] 1 (NQO1) using HepaRG (AID 2283526); conditions: mRNA level, 48 h; actives raise or lower the signal
Procedure, shortened: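 HepaRG, 48 h post-plating → serum-free induction medium → test chemical 48 h (duplicate, 100 uM top, half-log x8, 0.5% DMSO) → RNA isolation → qRT-PCR, ACTB/GAPDH/POLR2A normalization; bidirectional curve fit vs DMSO baseline.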

[2] = read-out: Nuclear factor erythroid 2-related factor 2 (Homo sapiens) (UniProt Q16236); assay: LTEA_HepaRG_NFE2L2: Life Technologies and Expression Analysis (LTEA) Assay for Nuclear factor erythroid 2-related factor 2 (NFE2L2) Transcription Factor using HepaRG (AID 2283527); conditions: mRNA level, 48 h; actives raise or lower the signal;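 also: TaqMan qRT-PCR transcript level normalised to ACTB GAPDH and POLR2A housekeeping genes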
Procedure, shortened: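 Transcript level of NFE2L2 is the read-out, measured by microfluidic TaqMan qRT-PCR and normalized to three housekeeping genes. Human HepaRG cultures received test chemical for 48 h at up to 100 uM in half-log steps. Gain or loss of signal is fitted relative to 0.5% DMSO.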

[3] = read-out: succinate dehydrogenase complex iron sulfur subunit B (SDHB), SDHB (gene 6390); assay: LTEA_HepaRG_SDHB: Life Technologies and Expression Analysis (LTEA) Assay for succinate dehydrogenase complex iron sulfur subunit B (SDHB) using HepaRG (AID 2283528); conditions: mRNA level, 48 h; actives raise or lower the signal
Procedure, shortened: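 Readout is SDHB transcript level by qRT-PCR, normalised to three housekeeping genes and fitted bidirectionally against 0.5% DMSO vehicle. Human HepaRG cells were treated for 48 h at up to 100 uM.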

[4] = read-out: Signal transducer and activator of transcription 3 (Homo sapiens) (UniProt P40763); assay: LTEA_HepaRG_STAT3: Life Technologies and Expression Analysis (LTEA) Assay for Signal transducer and activator of transcription (STAT3) using HepaRG (AID 2283529); conditions: mRNA level, 48 h; actives raise or lower the signal
Procedure, shortened: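 Read-out is STAT3 mRNA level by qRT-PCR, normalized to three housekeeping genes, in human HepaRG liver cells treated for 48 h. Concentrations ran from 100 uM downward in half-log steps; curves were fitted for gain or loss relative to 0.5% DMSO.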

[5] = read-out: solute carrier (SLCO1B1), SLCO1B1 (gene 10599); assay: LTEA_HepaRG_SLCO1B1: Life Technologies and Expression Analysis (LTEA) Assay for solute carrier (SLCO1B1) using HepaRG (AID 2283530); conditions: mRNA level, 48 h; actives raise or lower the signal
Procedure, shortened: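 Differentiated human HepaRG cells were exposed for 48 h in serum-free induction medium to eight half-log concentrations, top 100 uM, in 0.5% DMSO. SLCO1B1 mRNA was measured by qRT-PCR, normalized to ACTB, GAPDH and POLR2A, and fitted bidirectionally against DMSO.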

[6] = read-out: sulfotransferase 2A1 (SULT2A1), SULT2A1 (gene 6822); assay: LTEA_HepaRG_SULT2A1: Life Technologies and Expression Analysis (LTEA) Assay for sulfotransferase 2A1 (SULT2A1) using HepaRG (AID 2283531); conditions: mRNA level, 48 h; actives raise or lower the signal
Procedure, shortened: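 HepaRG human liver cells, 48 h exposure in serum-free induction medium to 8 half-log concentrations topping at 100 µM (0.5% DMSO), duplicate wells. SULT2A1 mRNA measured by TaqMan qRT-PCR, normalized to ACTB/GAPDH/POLR2A; bidirectional fit against DMSO.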

[7] = read-out: Transforming Growth Factor (TGFA), TGFA (gene 7039); assay: LTEA_HepaRG_TGFA: Life Technologies and Expression Analysis (LTEA) Assay for Transforming Growth Factor (TGFA) using HepaRG (AID 2283532); conditions: mRNA level, 48 h; actives raise or lower the signal
Procedure, shortened: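 HepaRG (human liver line), 48 h exposure, 8 conc. half-log down from 100 uM, 0.5% DMSO vehicle, duplicates; serum-free induction medium. TGFA mRNA by TaqMan qRT-PCR, ACTB/GAPDH/POLR2A normalization; gain/loss fit vs DMSO.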

[8] = read-out: Transforming Growth Factor (TGFB1), TGFB1 (gene 7040); assay: LTEA_HepaRG_TGFB1: Life Technologies and Expression Analysis (LTEA) Assay for Transforming Growth Factor (TGFB1) Transporter using HepaRG (AID 2283533); conditions: mRNA level, 48 h; actives raise or lower the signal
Procedure, shortened: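 Differentiated HepaRG cells exposed 48 hr in serum-free induction medium to eight half-log concentrations up to 100 uM (0.5% DMSO), duplicate; TGFB1 mRNA by TaqMan qRT-PCR normalised to ACTB, GAPDH, POLR2A; bidirectional fit against DMSO.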

TIMP1, TIMP1 (gene 7076) = assay: LTEA_HepaRG_TIMP1: Life Technologies and Expression Analysis (LTEA) Assay for TIMP1 using HepaRG (AID 2283534); conditions: mRNA level, 48 h; actives raise or lower the signal;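 also: TaqMan qRT-PCR signal normalized to ACTB GAPDH and POLR2A housekeeping genes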
Procedure, shortened: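 Differentiated HepaRG cells exposed 48 h in serum-free induction medium, duplicates, eight half-log concentrations from 100 uM in 0.5% DMSO. TIMP1 mRNA by qRT-PCR normalized to ACTB, GAPDH, POLR2A; bidirectional fitting against DMSO.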

[9] = read-out: Tumor necrosis factor receptor 1 (TNFRSF1A), TNFRSF1A (gene 7132); assay: LTEA_HepaRG_TNFRSF1A: Life Technologies and Expression Analysis (LTEA) Assay for Tumor necrosis factor receptor 1 (TNFRSF1A) using HepaRG (AID 2283535); conditions: mRNA level, 48 h; actives raise or lower the signal
Procedure, shortened: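 Differentiated HepaRG cells in serum-free induction medium, exposed 48 h in duplicate to 8 half-log concentrations up to 100 uM in 0.5% DMSO. TNFRSF1A mRNA by Fluidigm TaqMan qRT-PCR, normalized to ACTB, GAPDH, POLR2A; bidirectional fit.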

[10] = read-out: Thyroid Hormone Responsive (THRSP), THRSP (gene 7069); assay: LTEA_HepaRG_THRSP: Life Technologies and Expression Analysis (LTEA) Assay for Thyroid Hormone Responsive (THRSP) using HepaRG (AID 2283536); conditions: mRNA level, 48 h; actives raise or lower the signal
Procedure, shortened: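 mRNA induction or loss relative to 0.5% DMSO vehicle was fitted bidirectionally across an eight-point curve whose highest exposure was 100 uM. Human HepaRG liver cells received chemicals in duplicate over 48 h before RNA extraction.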

[11] = read-out: UDP glucuronosyltransferase (UGT1A1), UGT1A1 (gene 54658); assay: LTEA_HepaRG_UGT1A1: Life Technologies and Expression Analysis (LTEA) Assay for UDP glucuronosyltransferase (UGT1A1) using HepaRG (AID 2283538); conditions: mRNA level, 48 h; actives raise or lower the signal
Procedure, shortened: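 Readout is UGT1A1 transcript level by qRT-PCR, normalized to three housekeeping genes, after 48 h chemical treatment of HepaRG cells. Concentrations ran from 100 uM down in half-log steps with 0.5% DMSO, and gain or loss relative to DMSO was fitted.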

[12] = read-out: UDP glucuronosyltransferase (UGT1A6), UGT1A6 (gene 54578); assay: LTEA_HepaRG_UGT1A6: Life Technologies and Expression Analysis (LTEA) Assay for UDP glucuronosyltransferase (UGT1A6) using HepaRG (AID 2283539); conditions: mRNA level, 48 h; actives raise or lower the signal
Procedure, shortened: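 Differentiated HepaRG cells, ~100,000/well, were exposed for 48 h in serum-free induction medium with 0.5% DMSO to 8-point half-log series topping at 100 uM, in duplicate. mRNA measured by Fluidigm TaqMan qRT-PCR, normalized to ACTB, GAPDH and POLR2A.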

[13] = read-out: X-box binding protein 1 (XBP1), XBP1 (gene 7494); assay: LTEA_HepaRG_XBP1: Life Technologies and Expression Analysis (LTEA) Assay for X-box binding protein 1 (XBP1) using HepaRG (AID 2283540); conditions: mRNA level, 48 h; actives raise or lower the signal
Procedure, shortened: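 Differentiated human HepaRG cells in serum-free induction medium exposed 48 h in duplicate to eight half-log concentrations up to 100 uM in 0.5% DMSO. XBP1 mRNA measured by Fluidigm TaqMan qRT-PCR, normalized to ACTB, GAPDH, POLR2A; bidirectional fitting against DMSO.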

[14] = LTEA_HepaRG_LDH_cytotoxicity: Cytotoxicity Assessment in the Life Technologies and Expression Analysis (LTEA) Assay (AID 2283563; active = hit-call score of the fitted dose curve at least 0.9, where 1 is the maximum)
Procedure, shortened: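 Differentiated HepaRG cells in serum-free induction medium, exposed 48 h in duplicate to 8 half-log concentrations up to 100 uM in 0.5% DMSO. Cytotoxicity from LDH measured in spent medium, fit relative to DMSO.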

[15] = read-out: Cellular tumor antigen p53 (Homo sapiens) (UniProt P04637); assay: LTEA_HepaRG_TP53: Life Technologies and Expression Analysis (LTEA) Assay for Tumor Protein P53 (TP53) using HepaRG (AID 2283537); conditions: mRNA level, 48 h; actives raise or lower the signal
Procedure, shortened: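 Read-out is TP53 transcript level by microfluidic qRT-PCR, normalised to three housekeeping genes and fitted bidirectionally against DMSO. Human HepaRG cells received compounds for 48 h, highest concentration 100 uM.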

[16] = target: Cellular tumor antigen p53 (Homo sapiens) (UniProt P04637); assay: TOX21_p53_BLA_p2_ratio: Tox21 HCT-116 p53 Agonism Beta-lactamase Assay, Ratio, Phase 2 (AID 2283592; active = hit-call score of the fitted dose curve at least 0.9, where 1 is the maximum)
Procedure, shortened: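 HCT-116 cells with p53-responsive beta-lactamase reporter, 4000 cells/well, preincubated 5 h, then compound in DMSO (217-fold dilution) for 16 h at 37C. CCF4-AM substrate 2 h at room temperature; 460/530 nm emission ratio fitted upward versus DMSO.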

[17] = ATG_XTT_Cytotoxicity: Cytotoxicity Assessment in the Attagene TRANS-FACTORIAL HepG2 Assay (AID 2283584; active = hit-call score of the fitted dose curve at least 0.9, where 1 is the maximum)
Procedure, shortened: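 HepG2 cells transiently transfected with GAL4-UAS multiple reporter units, dosed 24 h; cytotoxicity read by XTT as loss of signal versus DMSO baseline.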

[18] = TOX21_p53_BLA_p2_viability: Viability Assessment in the Tox21 HCT-116 p53 Agonism Beta-lactamase Assay, Phase 2 (AID 2283591; active = hit-call score of the fitted dose curve at least 0.9, where 1 is the maximum;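 also: compound exposure lasted 16 h at 37 °C; actives lower the ATP signal meaning cytotoxicity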)
Procedure, shortened: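 Cytotoxicity readout: CellTiter-Glo ATP luminescence, 30 min at room temperature, after the beta-lactamase read. Cells were HCT116 exposed 16 h at 37C to compounds pin-transferred at 217-fold dilution from DMSO stocks.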

Measured: AC50

Sequence of Cellular tumor antigen p53 (Homo sapiens) (P04637 whole entry, looked up): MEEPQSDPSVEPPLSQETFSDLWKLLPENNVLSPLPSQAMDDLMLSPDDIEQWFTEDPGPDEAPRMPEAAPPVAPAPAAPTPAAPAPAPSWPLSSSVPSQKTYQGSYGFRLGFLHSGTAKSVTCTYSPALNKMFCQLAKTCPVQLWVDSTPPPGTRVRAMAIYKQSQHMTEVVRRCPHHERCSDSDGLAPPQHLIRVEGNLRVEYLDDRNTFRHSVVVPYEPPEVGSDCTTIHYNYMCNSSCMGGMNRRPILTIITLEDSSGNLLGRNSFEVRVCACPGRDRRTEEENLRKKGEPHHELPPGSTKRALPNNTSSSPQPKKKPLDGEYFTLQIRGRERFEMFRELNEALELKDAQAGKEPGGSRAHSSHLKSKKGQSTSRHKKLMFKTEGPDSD
Sequence of Nuclear factor erythroid 2-related factor 2 (Homo sapiens) (Q16236 whole entry, looked up): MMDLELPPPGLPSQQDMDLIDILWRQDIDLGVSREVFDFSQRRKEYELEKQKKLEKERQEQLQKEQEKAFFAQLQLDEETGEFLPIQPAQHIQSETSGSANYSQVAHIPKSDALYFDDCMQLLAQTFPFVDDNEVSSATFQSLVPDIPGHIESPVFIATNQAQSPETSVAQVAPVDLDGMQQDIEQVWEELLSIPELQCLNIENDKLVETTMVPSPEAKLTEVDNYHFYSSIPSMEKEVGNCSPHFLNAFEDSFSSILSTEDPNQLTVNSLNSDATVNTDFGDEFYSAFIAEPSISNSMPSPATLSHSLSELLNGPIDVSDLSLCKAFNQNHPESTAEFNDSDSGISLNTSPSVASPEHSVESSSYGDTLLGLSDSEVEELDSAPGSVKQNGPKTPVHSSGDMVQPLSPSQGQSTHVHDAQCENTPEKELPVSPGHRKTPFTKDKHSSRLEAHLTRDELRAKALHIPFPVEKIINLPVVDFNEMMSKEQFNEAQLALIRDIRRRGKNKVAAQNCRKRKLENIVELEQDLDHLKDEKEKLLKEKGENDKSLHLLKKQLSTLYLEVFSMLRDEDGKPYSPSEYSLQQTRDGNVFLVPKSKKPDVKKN
Sequence of Signal transducer and activator of transcription 3 (Homo sapiens) (P40763 whole entry, looked up): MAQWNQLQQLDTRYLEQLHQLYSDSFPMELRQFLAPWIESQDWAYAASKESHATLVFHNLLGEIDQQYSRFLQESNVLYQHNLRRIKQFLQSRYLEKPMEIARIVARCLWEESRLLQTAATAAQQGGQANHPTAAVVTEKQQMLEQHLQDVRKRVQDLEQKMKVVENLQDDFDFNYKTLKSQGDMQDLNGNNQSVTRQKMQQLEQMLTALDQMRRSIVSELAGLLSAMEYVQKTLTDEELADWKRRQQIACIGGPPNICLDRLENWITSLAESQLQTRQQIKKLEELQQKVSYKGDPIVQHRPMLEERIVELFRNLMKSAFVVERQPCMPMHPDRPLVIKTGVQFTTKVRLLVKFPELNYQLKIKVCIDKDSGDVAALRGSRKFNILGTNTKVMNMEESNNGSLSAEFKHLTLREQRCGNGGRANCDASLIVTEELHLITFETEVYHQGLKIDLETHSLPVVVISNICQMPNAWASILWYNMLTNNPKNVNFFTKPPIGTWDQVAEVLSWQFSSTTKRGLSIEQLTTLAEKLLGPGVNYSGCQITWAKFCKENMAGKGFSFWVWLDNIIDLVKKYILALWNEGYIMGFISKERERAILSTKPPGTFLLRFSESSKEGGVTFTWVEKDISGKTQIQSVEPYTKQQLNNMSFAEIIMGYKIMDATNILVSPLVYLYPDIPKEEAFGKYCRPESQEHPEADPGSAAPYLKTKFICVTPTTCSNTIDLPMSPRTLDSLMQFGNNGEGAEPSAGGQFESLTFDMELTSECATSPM

CCNS(=O)(=O)C(F)(F)C(F)(F)C(F)(F)C(F)(F)C(F)(F)C(F)(F)C(F)(F)C(F)(F)F
active: [5] 48.2 µM | [10] 48.2 µM | [13] 48.2 µM
not listed: [15] | [16] | [17] | [18]
inactive: all other assays above

OCCCl
not listed: [17] | [18]
inactive: all other assays above

Nc1ccc([N+](=O)[O-])cc1
not listed: [4] | [16]
inactive: all other assays above

CN(C)c1ccc(C(=O)c2ccc(N(C)C)cc2)cc1
active: [11] 13.2 µM | [16] 748 nM and 1.29 µM
not listed: [4]
inactive: all other assays above
